# Assay outcomes from PubChem BioAssay.
# Mtb MenB inh = inhibitors of Mycobacterium tuberculosis MenB enzyme | 0.43% of 100,000 active | MenB enzyme assay, absorbance read-out | inhibition, % (test concentration not listed) | P9WNP5; in the data active = inhibition above about 21%, passing the limit was not always enough
# MbtI inh = blocks the Mycobacterium tuberculosis siderophore enzyme MbtI; P9WFX0; purified MbtI enzyme, fluorescence intensity read-out; inhibition, % (no concentration beside the values); 0.89% of 100,000 active; in the data active = inhibition mostly above about 56%, no sharp cut-off; inactive = mostly below about 77%
# AID504770 = E. coli YBA685 growth inhibition, screen for V. cholerae RctB inhibitors; E. coli YBA685 rctB-dependent plasmid, OD600 growth, 3 h; stronger effect = lower value; z-score (concentration not given with the values); 0.27% of 130,000 active; AID 504770; in the data active = z-score below about -2, passing the limit was not always enough
# Polio RdRp inh = inhibitors of poliovirus RNA polymerase binding and polymerization; P03300; poliovirus polymerase elongation, fluorescence polarization; stronger effect = lower value; % elongation, % (compound at 16.7 µg/mL); 0.66% of 150,000 active; AID 588519; in the data active = % elongation below about 90%
# Target sequence (P03300 1749-2209 limits assumed): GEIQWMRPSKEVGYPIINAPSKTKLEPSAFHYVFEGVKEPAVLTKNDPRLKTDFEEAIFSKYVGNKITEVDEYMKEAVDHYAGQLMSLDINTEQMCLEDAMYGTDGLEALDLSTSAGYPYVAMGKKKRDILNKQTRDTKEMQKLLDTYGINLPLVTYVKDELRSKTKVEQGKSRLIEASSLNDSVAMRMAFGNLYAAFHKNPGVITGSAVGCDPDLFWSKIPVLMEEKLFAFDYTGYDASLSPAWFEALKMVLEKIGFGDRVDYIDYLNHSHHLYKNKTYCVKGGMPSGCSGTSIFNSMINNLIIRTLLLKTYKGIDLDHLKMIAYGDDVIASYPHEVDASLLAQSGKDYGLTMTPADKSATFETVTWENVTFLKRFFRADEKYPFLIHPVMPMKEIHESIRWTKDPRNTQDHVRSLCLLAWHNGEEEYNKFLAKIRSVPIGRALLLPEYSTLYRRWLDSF
# An asterisk follows results filed as active; · = not tested or not shown. Most compounds without a hit are left out; they make up all but 1.4% or so of the library.
SMILES,Mtb MenB inh,MbtI inh,AID504770,Polio RdRp inh
Cc1cccc(O)c1O,-14,86*,0,102
O=C(CNS(=O)(=O)c1ccccc1)Nc1ccc2c(c1)OCO2,56*,4,0.8,103
O=C(COc1ccccc1)N1CCNCC1,-37,0,2.5,102
COc1cccc2cc(C(C)O)oc12 (stereo not given),·,·,-3.1,·
COc1ccc(CC(CN)c2ccccc2)cc1 (stereo not given),36*,1,1.1,102
O=c1nc(-c2cccs2)cc(C(F)(F)F)[nH]1,·,·,1,·
CC1=C/C(=N\Nc2nncc3ccccc23)CC1,-47,7,-0.45,106
COc1ccc2c(c1)Cc1sc(NC(=O)c3cccc(F)c3)nc1-2,·,·,·,90
O=c1c(=NNc2ccccc2)c(=O)c2ccccc12,-348,16,1.1,98
Cc1c(C(=O)N2CCOCC2)oc2c1-c1nn(CC(=O)NCc3cccc(F)c3)cc1CC2,·,·,·,84*
CC1CCC2(CC1)NC(=O)N(NC(=S)NCc1ccc3c(c1)OCO3)C2=O (stereo not given),-29,67*,2.2,103
O=C(NCCc1ccccc1)c1cc2c(ccc3ccccc32)o1,-18,103,0.05,102
COc1ccccc1N1CCN(CC(=O)n2c3ccccc3c3ccccc32)CC1,9,2,0.4,102
C/C(=N/NC(=O)c1c(N)no[n+]1[O-])c1cccs1,-41,3,-0.2,103
c1ccc(CN2CCN(Cc3ccc4c(c3)OCCO4)CC2)cc1,8,-2,0.25,100
COc1ccc(C2C(C#N)=C(N)SC3C(=O)N(c4ccc(Br)cc4)C(=O)C32)cc1 (stereo not given),-8,·,0.25,77*
CCOC1=CC2=C(CC(C)(C)CC2=O)OC1N(C)C (stereo not given),-70,7,-0.75,102
CCn1c(C(C)Oc2ccc(Cl)cc2)n[nH]c1=S (stereo not given),-16,89*,1.7,103
O=C(O)CC1C(=O)NC(=Nc2ccccc2)N1c1ccccc1 (stereo not given),-24,-9,-0.5,102
Cc1ccccc1OC(=O)OCC(C)C,-4,-1,0.45,97
CCOc1ccc(-c2csc(Cn3c(CN4CCN(C)CC4)nc4ccccc4c3=O)n2)cc1,-6,85*,0.1,66*
Cc1ccc(S(=O)(=O)c2ccccc2)cc1S,-12,·,0.55,62*
Cc1cc(C)c2c(-c3ccccc3)[nH]nc2n1,·,-57,-0.85,·
Cc1ccc(-n2c(C)cc(/C=C3\SC(=O)NC3=O)c2C)cc1,39*,-27,0.7,100
COCCn1cnc2c1c(=O)n(CC(=O)NC(=O)NC1CCCC1)c(=O)n2Cc1ccccc1,-18,-17,-2.4,104
SMILES,Mtb MenB inh,MbtI inh,AID504770,Polio RdRp inh
COc1ccc(NC(=O)C(NC(=O)C2CCCCC2)C(C)C)cc1 (stereo not given),9,4,2.3,103
O=C1CSc2ccc(C(=O)OCC(=O)N3CCCc4ccccc43)cc2N1,8,60*,0.1,102
CCN(CC)C(=O)c1sc(NC(=O)C(C)Sc2nc(-c3ccccc3)cc(C(F)(F)F)n2)c(C(=O)OC)c1C (stereo not given),·,·,·,84*
O=C1CSC(=S)N1/N=C/c1cc(Br)cc(Br)c1O,-25,49,-0.4,90*
Cc1ccc2cccc(I)c2n1,-5,12,-2.5*,103
CCn1c2ccccc2c2n[nH]c(=S)nc21,-69,26,-0.25,103
O=S(=O)(c1cccs1)c1cccs1,·,·,-0.65,·
S=c1[nH]nc(Nc2cccc(Br)c2)s1,-32,98*,-0.35,102
CN(C)Cc1n[nH]c(=S)o1,-19,90*,2,75*
Cn1cc(Br)c(N2C(=O)C=CC2=O)n1,-12,95*,-4.2*,100
C/C(=N\NC(=O)C(F)(F)F)c1ccccc1O,34*,1,1,103
CCOC(=O)c1oc2ccc(Br)cc2c1COC(=O)Cn1c(=O)oc2ccccc21,-15,11,-0.15,101
Cc1ccc(S(=O)(=O)NC(CO)C(=O)O)cc1 (stereo not given),31*,5,-0.65,102
Cc1ccc(SC#N)c(N)n1,·,·,-2.5*,·
CCS(=O)(=O)c1nnnn1-c1ccccc1,42*,29,-0.2,103
N#CC(C#N)=Cc1ccc(OC(=O)c2ccccn2)cc1,-163,34,-0.85,87*
NC(=O)c1c(NC(=O)c2cc(-c3ccc(F)cc3)on2)sc2c1CCCC2,·,·,·,76*
Cc1nc(C(=O)NC2(O)C(=O)c3ccccc3C2=O)cs1,·,·,-0.6,·
CCOC(=O)c1cc(C(=O)O)nn1C,28*,-2,0.05,101
